Reference: the supplement of paper PMC11732987, “Enantioselective OTUD7B fragment discovery through chemoproteomics screening and high-throughput optimisation” (Communications Chemistry, 2025)
Values without a mark were called inactive.

Tests used:
Test in all cases: log2 ratio of Biotin-Ahx-Ub-VS probe labelling (compound/DMSO); higher = less target engagement, active = hit call of the paper (q ≤ 0.05, log2 ratio ≤ -1)
Conditions in all cases: treatment time: 3 h
[1] = compound: CN(Cc1cccc(Br)c1)C(=O)CCl
How it was run: (§1)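 HEK293T lysate (495 µg per sample, in Tris/CHAPS/IGEPAL buffer with protease inhibitors) was treated in triplicate with compound at 50 or 200 µM or with DMSO for 3 h. It was then treated with Biotin-Ahx-Ub-VS (0.5 µM final) for 1 h. Labelled DUBs were NeutrAvidin-enriched, digested with LysC and trypsin, and run by diaPASEF LC-MS/MS. Median-normalised label-free quantities gave average log2 ratios compound/DMSO by unpaired t-test, using proteins with ≥2 unique peptides.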

[2] = compound: CN(Cc1ccccc1)C(=O)CCl
How it was run: as §1

[3] = compound: COc1ccc(CN(C)C(=O)CCl)cc1
How it was run: as §1

[4] = compound: COc1cccc(CN(CCCc2ccccc2)C(=O)CCl)c1
How it was run: as §1

[5] = compound: ClCC(=O)N1CCc2cc(Cl)c(Cl)cc2C1
How it was run: as §1

[6] = compound: ClCC(=O)N1CCc2nc(ncc2C1)-c1ccccc1
How it was run: as §1

[7] = compound: ClCC(=O)N1CCc2nocc2C1
How it was run: as §1

[8] = compound: ClCC(=O)N1CCc2scc(Br)c2C1
How it was run: as §1

[9] = compound: ClCC(=O)NC(C1CCCC1)c1cccs1
How it was run: as §1

UniProt Q96RU2, sequence (Q96RU2 whole entry): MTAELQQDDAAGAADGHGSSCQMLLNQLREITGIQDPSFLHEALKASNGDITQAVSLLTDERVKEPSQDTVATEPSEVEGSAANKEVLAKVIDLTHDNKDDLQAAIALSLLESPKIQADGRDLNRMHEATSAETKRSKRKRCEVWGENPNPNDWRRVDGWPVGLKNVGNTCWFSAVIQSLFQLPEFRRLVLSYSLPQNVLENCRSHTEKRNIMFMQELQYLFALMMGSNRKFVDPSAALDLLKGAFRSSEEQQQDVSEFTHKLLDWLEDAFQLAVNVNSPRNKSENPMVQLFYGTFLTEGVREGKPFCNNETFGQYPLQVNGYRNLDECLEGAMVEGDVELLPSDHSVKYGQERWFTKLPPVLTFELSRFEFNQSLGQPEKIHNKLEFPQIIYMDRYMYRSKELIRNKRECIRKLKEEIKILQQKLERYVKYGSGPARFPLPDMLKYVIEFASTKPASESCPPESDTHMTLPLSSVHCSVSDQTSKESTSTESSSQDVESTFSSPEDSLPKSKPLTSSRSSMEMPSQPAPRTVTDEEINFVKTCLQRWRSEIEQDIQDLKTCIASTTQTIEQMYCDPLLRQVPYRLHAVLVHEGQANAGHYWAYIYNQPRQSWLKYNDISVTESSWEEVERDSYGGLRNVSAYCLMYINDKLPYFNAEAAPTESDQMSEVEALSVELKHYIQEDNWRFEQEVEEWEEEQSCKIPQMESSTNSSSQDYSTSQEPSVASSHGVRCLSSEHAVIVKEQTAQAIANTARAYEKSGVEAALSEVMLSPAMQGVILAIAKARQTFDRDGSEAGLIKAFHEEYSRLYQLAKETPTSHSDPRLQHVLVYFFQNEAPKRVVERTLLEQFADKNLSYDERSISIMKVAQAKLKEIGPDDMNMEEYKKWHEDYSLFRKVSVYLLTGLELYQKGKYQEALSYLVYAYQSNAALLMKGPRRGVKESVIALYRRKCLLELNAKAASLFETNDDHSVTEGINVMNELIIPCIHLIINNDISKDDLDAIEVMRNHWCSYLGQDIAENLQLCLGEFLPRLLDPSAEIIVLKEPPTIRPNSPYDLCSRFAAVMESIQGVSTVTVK
UniProt P54578, sequence (P54578 whole entry): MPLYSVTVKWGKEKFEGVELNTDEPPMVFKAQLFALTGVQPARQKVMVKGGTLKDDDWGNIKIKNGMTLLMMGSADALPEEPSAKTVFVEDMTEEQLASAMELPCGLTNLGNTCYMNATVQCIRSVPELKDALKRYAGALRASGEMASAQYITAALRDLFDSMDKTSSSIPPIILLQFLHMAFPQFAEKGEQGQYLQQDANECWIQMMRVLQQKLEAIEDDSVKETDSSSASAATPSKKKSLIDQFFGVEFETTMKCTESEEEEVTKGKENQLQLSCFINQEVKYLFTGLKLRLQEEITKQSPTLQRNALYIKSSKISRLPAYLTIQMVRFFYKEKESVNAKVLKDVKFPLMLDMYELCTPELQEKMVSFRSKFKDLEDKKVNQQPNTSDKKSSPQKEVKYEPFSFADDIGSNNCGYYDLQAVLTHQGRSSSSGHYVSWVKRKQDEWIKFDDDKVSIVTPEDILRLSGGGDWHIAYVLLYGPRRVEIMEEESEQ
UniProt Q5T2D3, sequence (Q5T2D3 whole entry): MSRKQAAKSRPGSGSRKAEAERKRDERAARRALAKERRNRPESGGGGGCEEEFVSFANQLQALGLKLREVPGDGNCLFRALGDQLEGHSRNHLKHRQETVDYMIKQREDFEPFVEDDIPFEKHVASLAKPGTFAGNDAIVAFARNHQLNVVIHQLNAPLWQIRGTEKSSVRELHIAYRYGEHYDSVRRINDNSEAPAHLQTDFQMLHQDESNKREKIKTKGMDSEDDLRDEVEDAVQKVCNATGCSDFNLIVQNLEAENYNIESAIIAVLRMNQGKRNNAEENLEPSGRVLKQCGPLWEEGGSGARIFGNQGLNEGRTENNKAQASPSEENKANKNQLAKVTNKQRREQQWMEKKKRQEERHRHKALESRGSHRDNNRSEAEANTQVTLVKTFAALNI
UniProt Q9Y5K5, sequence (Q9Y5K5 whole entry): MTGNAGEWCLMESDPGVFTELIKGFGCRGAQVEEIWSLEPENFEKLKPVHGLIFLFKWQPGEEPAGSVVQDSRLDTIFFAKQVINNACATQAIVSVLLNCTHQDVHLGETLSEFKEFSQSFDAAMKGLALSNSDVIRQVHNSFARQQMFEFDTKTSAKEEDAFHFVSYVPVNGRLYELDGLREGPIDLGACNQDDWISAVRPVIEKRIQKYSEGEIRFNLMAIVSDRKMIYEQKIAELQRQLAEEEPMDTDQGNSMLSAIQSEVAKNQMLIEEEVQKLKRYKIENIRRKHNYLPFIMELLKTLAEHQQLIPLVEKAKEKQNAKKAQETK
UniProt O00303, sequence (O00303 whole entry): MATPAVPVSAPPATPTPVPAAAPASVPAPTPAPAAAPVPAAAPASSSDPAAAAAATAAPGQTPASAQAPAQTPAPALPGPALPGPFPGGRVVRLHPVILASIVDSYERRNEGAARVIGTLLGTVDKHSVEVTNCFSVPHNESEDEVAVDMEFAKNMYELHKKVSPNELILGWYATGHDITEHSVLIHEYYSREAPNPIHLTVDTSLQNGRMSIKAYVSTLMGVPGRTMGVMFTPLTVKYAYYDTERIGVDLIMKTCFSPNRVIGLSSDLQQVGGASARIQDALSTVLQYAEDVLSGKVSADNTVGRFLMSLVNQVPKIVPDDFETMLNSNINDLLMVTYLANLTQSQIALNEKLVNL
UniProt Q8N6M0, sequence (Q8N6M0 whole entry): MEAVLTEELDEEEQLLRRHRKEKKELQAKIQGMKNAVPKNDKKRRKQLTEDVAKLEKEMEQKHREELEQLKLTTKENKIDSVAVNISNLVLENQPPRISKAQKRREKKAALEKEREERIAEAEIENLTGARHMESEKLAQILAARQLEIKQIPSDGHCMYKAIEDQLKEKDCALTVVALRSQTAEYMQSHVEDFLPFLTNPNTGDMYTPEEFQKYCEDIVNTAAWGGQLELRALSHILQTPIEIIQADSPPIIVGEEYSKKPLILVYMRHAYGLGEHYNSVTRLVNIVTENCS
UniProt Q96FW1, sequence (Q96FW1 whole entry): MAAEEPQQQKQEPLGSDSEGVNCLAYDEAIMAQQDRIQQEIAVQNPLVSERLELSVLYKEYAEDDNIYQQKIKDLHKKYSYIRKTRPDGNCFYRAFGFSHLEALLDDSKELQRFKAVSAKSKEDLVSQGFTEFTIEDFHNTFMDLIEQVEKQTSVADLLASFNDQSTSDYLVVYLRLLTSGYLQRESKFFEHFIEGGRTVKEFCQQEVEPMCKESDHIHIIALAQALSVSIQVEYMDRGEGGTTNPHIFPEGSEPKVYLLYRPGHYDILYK
UniProt P62068, sequence (P62068 whole entry): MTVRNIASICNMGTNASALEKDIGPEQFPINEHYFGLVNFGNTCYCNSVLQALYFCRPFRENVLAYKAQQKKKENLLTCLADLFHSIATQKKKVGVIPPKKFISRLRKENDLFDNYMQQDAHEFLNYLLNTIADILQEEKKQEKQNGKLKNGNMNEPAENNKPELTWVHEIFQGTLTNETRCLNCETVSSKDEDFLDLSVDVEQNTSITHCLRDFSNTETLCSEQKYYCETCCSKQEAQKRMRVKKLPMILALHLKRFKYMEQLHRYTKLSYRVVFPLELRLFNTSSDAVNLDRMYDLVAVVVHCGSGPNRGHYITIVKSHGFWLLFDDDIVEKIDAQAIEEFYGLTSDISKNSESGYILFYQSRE

Target | log2 ratio of Biotin-Ahx-Ub-VS probe labelling ([1]; compound concentration: 50uM) | log2 ratio of Biotin-Ahx-Ub-VS probe labelling ([1]; compound concentration: 200uM) | log2 ratio of Biotin-Ahx-Ub-VS probe labelling ([2]; compound concentration: 50uM) | log2 ratio of Biotin-Ahx-Ub-VS probe labelling ([2]; compound concentration: 200uM) | log2 ratio of Biotin-Ahx-Ub-VS probe labelling ([3]; compound concentration: 50uM) | log2 ratio of Biotin-Ahx-Ub-VS probe labelling ([3]; compound concentration: 200uM) | log2 ratio of Biotin-Ahx-Ub-VS probe labelling ([4]; compound concentration: 50uM) | log2 ratio of Biotin-Ahx-Ub-VS probe labelling ([4]; compound concentration: 200uM) | log2 ratio of Biotin-Ahx-Ub-VS probe labelling ([5]; compound concentration: 50uM) | log2 ratio of Biotin-Ahx-Ub-VS probe labelling ([5]; compound concentration: 200uM) | log2 ratio of Biotin-Ahx-Ub-VS probe labelling ([6]; compound concentration: 50uM) | log2 ratio of Biotin-Ahx-Ub-VS probe labelling ([6]; compound concentration: 200uM) | log2 ratio of Biotin-Ahx-Ub-VS probe labelling ([7]; compound concentration: 50uM) | log2 ratio of Biotin-Ahx-Ub-VS probe labelling ([7]; compound concentration: 200uM) | log2 ratio of Biotin-Ahx-Ub-VS probe labelling ([8]; compound concentration: 50uM) | log2 ratio of Biotin-Ahx-Ub-VS probe labelling ([8]; compound concentration: 200uM) | log2 ratio of Biotin-Ahx-Ub-VS probe labelling ([9]; compound concentration: 50uM) | log2 ratio of Biotin-Ahx-Ub-VS probe labelling ([9]; compound concentration: 200uM)
EIF3F (UniProt O00303) | -0.146 | -0.0144 | 0.12 | 0.117 | -0.317 | -0.0894 | -0.0548 | -0.0324 | -0.117 | -0.406 | -0.18 | 0.268 | -0.16 | 0.0551 | -0.352 | -0.162 | 0.0245 | -0.0374
UniProt Q5T2D3 | 0.00241 | -0.212 | -0.381 | -0.198 | -0.229 | 0.0599 | -0.157 | -0.202 | 0.0943 | -0.112 | 0.0194 | -0.186 | -0.173 | -0.329 | -0.0373 | 0.0195 | -0.0592 | -0.12
UCHL5 (UniProt Q9Y5K5) | -0.213 | -0.442 | -0.356 | -0.432 | -0.288 | -0.317 | -0.37 | -1.17 (active) | -0.0548 | -1.36 (active) | 0.0333 | -0.459 | -0.287 | -0.349 | -0.0669 | -0.74 | -0.0991 | -0.214
USP46 (UniProt P62068) | -0.406 | -0.773 | -0.252 | -1.01 (active) | -0.0785 | -0.634 | -0.32 | -1.33 (active) | -0.575 | -2.77 (active) | 0.0166 | -1.12 (active) | -0.22 | -0.641 | -0.291 | -1.43 (active) | 0.0547 | -0.255
OTUB1 (UniProt Q96FW1) | 0.0635 | 0.0164 | -0.0602 | -0.159 | -0.0667 | -0.232 | -0.125 | -0.389 | 0.182 | -0.161 | -0.0139 | -0.309 | -0.139 | -0.129 | 0.0181 | -0.0887 | 0.00867 | -0.00015
USP14 (UniProt P54578) | -0.191 | -0.555 | -0.14 | 0.0709 | -0.127 | -0.0256 | -0.187 | -0.626 | -0.137 | -0.35 | 0.0498 | 0.0841 | -0.186 | -0.17 | -0.438 | -1 (active) | -0.115 | -0.1
USP28 (UniProt Q96RU2) | -0.197 | -0.68 | -0.195 | -0.692 | -0.172 | -0.467 | -0.253 | -0.826 | -0.496 | -1.71 (active) | -0.15 | -0.716 | -0.192 | -0.624 | -0.468 | -1.28 (active) | -0.0425 | -0.313
OTUD6B (UniProt Q8N6M0) | -0.133 | -0.53 | -0.257 | -0.515 | -0.181 | -0.334 | -0.28 | -0.784 | 0.0579 | -1.26 (active) | 0.00143 | -0.718 | -0.255 | -0.521 | -0.125 | -1.1 (active) | 0.0378 | -0.153
